Assay [1] is described as follows: Primary fluorescence-based thiol-reactive (MSTI) qHTS assay for identification of artifact compounds. (AID 1845221).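 Also: series mostly up to about 54 µM; thiol-reactive compounds lower the probe fluorescence signal; nearly all actives have a fitted effect of over 65% in size.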 A digest of the protocol: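 Probe: MSTI 4 uM, PBS pH 7.4, 2% DMSO. Incubation 1 h, RT, light-protected. Readout fluorescence 525/598 nm.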
In general terms: In qHTS, concentration-response curves come from the screen itself.

The subject of assay [2] is Nanoluciferase (engineered Oplophorus gracilirostris luciferase). The assay is described as follows: Primary Nanoluciferase (NLuc) qHTS assay for identification of artifact compounds. (AID 1845222).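 Also: NLuc secreted into diluted conditioned medium of S16 cells; series mostly up to about 54 µM.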 A digest of the protocol: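 S16 cell supernatant NLuc, 1:55; cpds qHTS; 15 min RT dark; Nano-Glo substrate 1:100, 5 min; luminescence; Hill fit of % inhibition.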
Assay [3] is described as follows: Primary redox qHTS assay for identification of artifact compounds. (AID 1845223). A digest of the protocol:
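Redox-cycling detection via DTT (250 uM final) oxidation coupled to Amplex Red (25 uM)/HRP (250 mU/mL) in HBSS. 15 min preincubation plus 30 min after DTT, room temperature. Ex/Em 525/598 nm; 4-parameter Hill fit against DMSO and 10 uM DA3003.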

Assay [4] in a line: Quantitative High-Throughput drug screen in 47 multiple myeloma cell lines against the NCATS MIPE library collection: FR4_PLB cell viability assay (AID 1918924; also: nearly all actives have a fitted effect of over 35% in size; also: potency is read from the fitted curve at half-maximal effect). A digest of the protocol:
(§1)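 Steps: seed 500 cells per well; pin-transfer MIPE 4.0 library; incubate 48 h at 37C, 5% CO2, humidified; add CellTiter-Glo, 5 min room temperature; read luminescence.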

The nature of assay [5]: Quantitative High-Throughput drug screen in 47 multiple myeloma cell lines against the NCATS MIPE library collection: EJM_DSMZ cell viability assay (AID 1918926; also: nearly all actives have a fitted effect of over 30% in size; also: potency is read from the fitted curve at half-maximal effect). A digest of the protocol: (§2)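 CellTiter-Glo luminescence (ATP) after 48 h compound exposure, 37C/5% CO2; 500 cells/well; MIPE 4.0 approved/investigational drugs pinned in; DMSO = 100%, media only = 0% viability.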

Assay [6] can be described thus: Quantitative High-Throughput drug screen in 47 multiple myeloma cell lines against the NCATS MIPE library collection: AMO1_DSMZ cell viability assay (AID 1918927; also: nearly all actives have a fitted effect of over 30% in size; also: potency is read from the fitted curve at half-maximal effect). The essentials: as §2
Assay [7] is described as follows: Quantitative High-Throughput drug screen in 47 multiple myeloma cell lines against the NCATS MIPE library collection: ARP1_JJKsccF8 cell viability assay (AID 1918928; also: nearly all actives have a fitted effect of over 40% in size; also: potency is read from the fitted curve at half-maximal effect). A digest of the protocol:
(§3)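 Cell viability inhibition in this qHTS is measured via ATP content (CellTiter-Glo) after 48 h drug exposure at 37 °C. Wells hold 500 cells; DMSO-treated wells define 100% and medium-only wells 0%.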

The nature of assay [8]: Quantitative High-Throughput drug screen in 47 multiple myeloma cell lines against the NCATS MIPE library collection: Karpas620_DSMZ cell viability assay (AID 1918959). Also: nearly all actives have a fitted effect of over 30% in size. Also: potency is read from the fitted curve at half-maximal effect. A digest of the protocol: as §1
The nature of assay [9]: Quantitative High-Throughput drug screen in 47 multiple myeloma cell lines against the NCATS MIPE library collection: JIM3_ECACC cell viability assay (AID 1918963; also: nearly all actives have a fitted effect of over 35% in size; also: potency is read from the fitted curve at half-maximal effect). A digest of the protocol: as §1
A short description of assay [10]: Quantitative High-Throughput drug screen in 47 multiple myeloma cell lines against the NCATS MIPE library collection: INA6_PLB cell viability assay (AID 1918965; also: nearly all actives have a fitted effect of over 55% in size; also: potency is read from the fitted curve at half-maximal effect). A digest of the protocol: as §2
Assay [11] is described as follows: Quantitative High-Throughput drug screen in 47 multiple myeloma cell lines against the NCATS MIPE library collection: H1112_PLB cell viability assay (AID 1918967; also: nearly all actives have a fitted effect of over 30% in size; also: potency is read from the fitted curve at half-maximal effect). The essentials: as §2
Assay [12] in a line: Quantitative High-Throughput drug screen in 47 multiple myeloma cell lines against the NCATS MIPE library collection: KMM1_JCRB cell viability assay (AID 1918960). Also: nearly all actives have a fitted effect of over 30% in size. Also: potency is read from the fitted curve at half-maximal effect. A digest of the protocol:
as §3

Assay [13] can be described thus: Quantitative High-Throughput drug screen in 47 multiple myeloma cell lines against the NCATS MIPE library collection: KHM11_PLB cell viability assay (AID 1918962). Also: nearly all actives have a fitted effect of over 35% in size. Also: potency is read from the fitted curve at half-maximal effect. A digest of the protocol:
as §1

Assay [14] in a line: Quantitative High-Throughput drug screen in 47 multiple myeloma cell lines against the NCATS MIPE library collection: Karpas25_ECACC cell viability assay (AID 1918968; also: nearly all actives have a fitted effect of over 35% in size; also: potency is read from the fitted curve at half-maximal effect). The essentials: as §2
Assay [15] is described as follows: Quantitative High-Throughput drug screen in 47 multiple myeloma cell lines against the NCATS MIPE library collection: Delta47_JCRB cell viability assay (AID 1918925; also: nearly all actives have a fitted effect of over 45% in size; also: potency is read from the fitted curve at half-maximal effect). A digest of the protocol:
as §2

Assay [16] in a line: Quantitative High-Throughput drug screen in 47 multiple myeloma cell lines against the NCATS MIPE library collection: ARD_JJKsccE7 cell viability assay (AID 1918929; also: potency is read from the fitted curve at half-maximal effect). A digest of the protocol:
as §2

A short description of assay [17]: Quantitative High-Throughput drug screen in 47 multiple myeloma cell lines against the NCATS MIPE library collection: JIM1_ECACC cell viability assay (AID 1918964; also: potency is read from the fitted curve at half-maximal effect). The essentials: as §2
Assay [18] can be described thus: Quantitative High-Throughput drug screen in 47 multiple myeloma cell lines against the NCATS MIPE library collection: KMS27_JCRB cell viability assay (AID 1918970). Also: nearly all actives have a fitted effect of over 30% in size. Also: potency is read from the fitted curve at half-maximal effect. A digest of the protocol: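 ATP-based viability (CellTiter-Glo luminescence) is measured in cells treated 48 h with approved and investigational drugs at 37 °C. Controls are DMSO-only wells for full viability and media-only wells for none.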

Assay [19] can be described thus: Quantitative High-Throughput drug screen in 47 multiple myeloma cell lines against the NCATS MIPE library collection: JJN3_DSMZ cell viability assay (AID 1918966; also: nearly all actives have a fitted effect of over 50% in size; also: potency is read from the fitted curve at half-maximal effect). A digest of the protocol: as §2

Records with an inconclusive call do not appear. The source made the active and inactive calls. Calls follow the shape of the dose curve; as a rule, active = well fitted curve in the direction sought with a large enough effect; inconclusive = small, poorly fitted or top-dose-only effect, or another doubt; inactive = no such curve, though single readings can be large; an effect the other way counts as inactive or inconclusive.

As to `Clc1ccc(Cn2c(CN3CCCC3)nc3ccccc32)cc1`, the Potency entry in assay [1] and in assay [2] was “inactive” each time. The call in assay [3] was inactive.
For the compound `COC(=O)[C@@H]1[C@H]2C[C@H]3c4[nH]c5ccccc5c4CCN3C[C@@H]2CC[C@@H]1O`, in assay [2], the Potency result was “inactive”. The result in [3] was inactive.
In the case of `CN(C)CCC(c1ccccc1)c1ccccn1` (centres undefined), the Potency result in assay [2] was “inactive”. Moreover, the compound was called inactive in assay [3].
Regarding `COc1ccccc1N1CCN(CCCNc2cc(=O)n(C)c(=O)n2C)CC1`, the Potency entry in assay [2] was “inactive”. Further, in assay [3], the result was inactive.
Take `CC(C)(C)NC(=O)Nc1cccc(Nc2ncc(F)c(NC(C)(C)CO)n2)c1`: the Potency result in assay [1], in [2], in assay [4], in assay [5], in assay [8] and in assay [11] was “inactive” each time. In [3], the compound was called inactive. The Potency is 14.8 µM (active) in assay [6], 10.5 µM (active) in assay [7], 13.2 µM (active) in [9] and 18.7 µM (active) in [10].
As for `CN(C[C@@H]1COCCO1)S(=O)(=O)Nc1ccc2ccc3ncc(-c4cnn(C)c4)cc3c(=O)c2c1`, the Potency result in assay [2] is “inactive”. Also, the result in assay [3] was inactive. Moreover, the Potency in [4] was 13.2 µM (active); in assay [5], 2.96 µM (active); in assay [12] it was 1.48 µM (active); in assay [13] it was 0.743 µM (active); in assay [10], 4.18 µM (active); in assay [11], 1.66 µM (active). Further, in assay [14], the Potency is 3.32 µM (active).
Regarding `COCCOC(=O)C1=C(C)NC2=C(C(=O)CC(c3ccccc3OC)C2)C1c1cccc(O)c1` (centres undefined), the Potency result in assay [2] was “inactive”. Moreover, the compound was called inactive in assay [3]. The Potency in [4] was 14.8 µM (active); in assay [15], 1.05 µM (active); in [6], 11.8 µM (active); in assay [7], 10.5 µM (active); in assay [16] it was 1.66 µM (active); in assay [13], 11.8 µM (active). Besides, the results for the Potency in [9], in assay [17] and in assay [14] were 20.9 µM (active), 9.35 µM (active) and 13.2 µM (active), respectively.
With `CN(C)Cc1ccc(-c2nc3cccc4c3n2CCNC4=O)cc1`, the Potency entry in assay [2] was “inactive”. Moreover, the outcome in [3] was inactive. Besides, the Potency is 23.5 µM (active) in [4]; 23.5 µM (active) in assay [15]; 20.9 µM (active) in assay [5]; 18.7 µM (active) in assay [6]; 29.6 µM (active) in assay [16]; 18.7 µM (active) in [12]. The Potency in assay [13] is 11.8 µM (active); in assay [9], 20.9 µM (active); in assay [17], 11.8 µM (active); in assay [10] it was 16.6 µM (active); in assay [11] it was 20.9 µM (active); in assay [14] it was 23.5 µM (active). In [18], the Potency is 20.9 µM (active).
Consider `CCn1c(C(=O)N(C2CC2)C2CC2)cc2c3c(ncn3C)c(Nc3cc(C)n(C)n3)nc21`, for which the Potency entry in [2], in [6], in assay [8] and in assay [18] was “inactive” throughout. In addition, the compound was classed as inactive in assay [3]. In addition, the Potency was 16.6 µM (active) in [10] and 18.7 µM (active) in assay [11].
Consider `CN[C@@H](C)C(=O)N[C@H]1CN(C(=O)CC(C)C)CC[C@H]2CC[C@@H](C(=O)NC(c3ccccc3)c3ccccc3)N2C1=O`, for which the Potency entry in assay [2] was “inactive”. For the same compound, the outcome in assay [3] was inactive. Further, the Potency in assay [5] was 16.6 µM (active); in [6], 2.96 µM (active); in assay [16], 7.43 µM (active); in assay [8] it was 1.18 µM (active); in assay [9], 9.35 µM (active).
In the case of `Cc1c(NC(=O)c2ccc(C(C)(C)C)cc2)cccc1-c1cn(C)c(=O)c(Nc2ccc(C(=O)N3CCOCC3)cc2)n1`, the Potency result in assay [2] and in assay [13] was “inactive” in each case. Further, in assay [3], the compound was called inactive. The Potency in assay [4] was 23.5 µM (active); in [15], 23.5 µM (active); in assay [5], 18.7 µM (active); in [8] it was 9.35 µM (active); in assay [12], 6.62 µM (active); in assay [9] it was 13.2 µM (active). Also, the Potency was 23.5 µM (active) in assay [10], 14.8 µM (active) in assay [19] and 16.6 µM (active) in assay [14].
In the case of `CC(C)(C)c1cc(C(=O)O)c(NC(=O)Nc2ccc3[nH]ncc3c2)s1`, the Potency result in assay [2], in assay [4], in [5], in [6], in [7] and in [16] was “inactive” each time. Also, the Potency entry in assay [12], in assay [17], in assay [10], in assay [11] and in [18] was “inactive” each time. In assay [3], the compound was called inactive.
On to `COc1ccc(C2Sc3ccccc3N(CCN(C)C)C(=O)C2OC(C)=O)cc1` (centres undefined), for which the Potency result in [2], in [4], in assay [15], in [16], in [8] and in assay [12] was “inactive” throughout. Besides, the Potency result in [9], in assay [19], in [11] and in assay [14] was “inactive” each time. Besides, the compound was classed as inactive in assay [3].
With `Cn1c(N2CCCCS2(=O)=O)nc(C(=O)NCc2ccc(F)cc2)c(O)c1=O`, the Potency entry in assay [2], in assay [15], in [5], in assay [12], in [13] and in [9] was “inactive” each time. Also, the Potency result in assay [10] and in [11] was “inactive” in each case. In addition, the compound was classed as inactive in assay [3]. For the same compound, in assay [14], the Potency is 20.9 µM (active).
As to `CC(=O)N(C)C1(c2ccccc2)CCN(CCC[C@]2(c3ccc(Cl)c(Cl)c3)CCCN(C(=O)c3ccccc3)C2)CC1`, the Potency result in [2] was “inactive”. The outcome in assay [3] was inactive. The Potency in assay [15] was 10.5 µM (active); in assay [5] it was 20.9 µM (active); in assay [6], 10.5 µM (active); in [16], 20.9 µM (active); in assay [12], 14.8 µM (active); in assay [9], 20.9 µM (active). Moreover, the Potency in assay [19] was 18.7 µM (active); in [11], 20.9 µM (active); in assay [14] it was 16.6 µM (active); in assay [18], 23.5 µM (active).
For `COc1cc2c(cc1OC)CN(CCc1ccc(NC(=O)c3cc(OC)c(OC)cc3NC(=O)c3cnc4ccccc4c3)cc1)CC2`, the Potency entry in [2], in assay [4], in assay [5], in [6], in [16] and in [8] was “inactive” throughout. In addition, the Potency entry in [12] and in [18] was “inactive” in each case. For the same compound, in [3], the outcome was inactive. For the same compound, the Potency in assay [15] was 13.2 µM (active); in [13] it was 20.9 µM (active); in assay [9] it was 23.5 µM (active); in assay [19], 0.526 µM (active); in assay [14], 8.33 µM (active).
With `COc1cc2ncnc(-n3nc(-c4ccccn4)nc3N)c2cc1OC`, the Potency result in assay [2] and in assay [6] was “inactive” throughout. Besides, the compound was classed as inactive in assay [3]. Moreover, the Potency was 11.8 µM (active) in assay [4]; 1.48 µM (active) in assay [15]; 14.8 µM (active) in [5]; 0.743 µM (active) in assay [16]; 1.05 µM (active) in assay [12]; 5.9 µM (active) in assay [13]. Further, the Potency is 7.43 µM (active) in assay [10]; 4.69 µM (active) in assay [19]; 0.743 µM (active) in assay [11]; 0.743 µM (active) in assay [14]; 0.0935 µM (active) in assay [18].

For the origin of these results see PubChem BioAssay (NCATS).
